Measured values reported in the supplement of paper PMC6555819.

What follows are sequences tested on PPARg:RXRa IVT, anti-PPARg (NR concentration 270 nM, RXRa partner concentration 90 nM) (assay: PBM binding z-score (relative to random genomic background probes); higher = stronger binding; sequences stand for … in GC…GCGATTGACAGCGTAGAATGAAGG).
Outline: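 Custom Agilent 4×180K protein-binding microarrays carried double-stranded probes, each with a 34-nt variable region. These regions held direct-repeat seeds, single-nucleotide variants, half-site ablations and random human genomic background sequences. Ligand-free nuclear receptor dimers were incubated on the arrays for 1 h, antibodies against each partner (one per run) detected binding, and scanned fluorescence was regression-normalized. Binding z-scores take the random background probes as reference.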

| Sequence | PBM binding z-score |
| --- | --- |
| ACTCGGAGTACAAAGGTCAGAGCTACGCCAGTGA | 3.83 |
| GCTCGCAGGACAAGGTCAGAGCTTTGTCCGTAGA | 0.355 |
| ATCGAAAGGTCGAAGGTGAGTATCCCCACCCGAA | 2.14 |
| GTACCAAGGTGAATAGGTCGTTGAGGAGTAGGCG | 2.41 |
| CCTACTGGGCCAAAAAGGTCATTGGTGCCGATAA | 4.13 |
| ACTATTAGTTGAGACGAGGGGAACCGATAGGTTG | 0.325 |
| TCAGACAGGTGAAGGTAACTTAGGTACGCAGTCG | 1.37 |
| GCCAGCAGGCCATTTGGGTCACTCAATGACGGGC | 1.48 |
| GCTATTAGTTGAAAGGGCAACTGAATGATTCTCG | 1.04 |
| TAGCCTAGGTCAAATCGGGCCAGTATACGCTATA | 3 |
| CAAACTAGGTCATCGGAAGGTCAAAGTCCGCATG | 8.45 |
| GGAACTAGGGCATTCGAGTTGATAGCATGGCGAT | 7.05 |
| TCTTGAAGATCAACAGGAGGTTAAGAAAGATCGA | 0.0291 |
| ACAGACAGGTGAGTGAAGGTATCTCAGCTGGACG | 0.541 |
| CAAACTAGGTCAAGCTCAAAGTCGGTTTGTGCCA | 8.97 |
| AATACAGGGTCATCGTAGCCCAGAGTACGCACAG | 5.25 |
| CCTGCTAGGTCATGGTAAGCTAATCTACAGTATG | 3.92 |
| GCTAGCAGGCCATTTGGGTCACTCAGTGACGGGC | 2.44 |
| TCAGACAGGTGAAGATAACTCAGGTACGCAGTCG | 0.984 |
| CCAGACAGGTGAGAAGGTAACTTAGCCTCGATTA | 0.458 |
| TAGCCTAGGTCATGCGGTCCAGTATAGTGTCGGC | 3.01 |
| ACTAGTTGGTCAGCGGAGGTCACACACAATTCGG | 2.75 |
